CYP2C9 activ = human CYP2C9 activators, primary screen, biochemical, luminescence. Cytochrome P450 2C9 (Homo sapiens), P11712. recombinant CYP2C9, luciferin-H conversion; active compounds read high; factor 1 = untreated enzyme, 0 = blocked. activation factor at 5 µM. 96,000 tested, 1.4% active. AID 1024, 2008;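 active means activation factor of 2 or more for CYP2C9 at a 5 µM dose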;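 further: 0 = sulfaphenazole-blocked wells and 1 = vehicle-only wells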
sEH activator = soluble epoxide hydrolase activators, primary screen, biochemical, human sEH; Bifunctional epoxide hydrolase 2 (Homo sapiens), P34913; purified human sEH enzymatic activity, activator screen; activation, % at 2 µM; 91,000 tested, 0.04% active; in the data active means activation above about 37%
Target sequence (P34913 whole entry, looked up): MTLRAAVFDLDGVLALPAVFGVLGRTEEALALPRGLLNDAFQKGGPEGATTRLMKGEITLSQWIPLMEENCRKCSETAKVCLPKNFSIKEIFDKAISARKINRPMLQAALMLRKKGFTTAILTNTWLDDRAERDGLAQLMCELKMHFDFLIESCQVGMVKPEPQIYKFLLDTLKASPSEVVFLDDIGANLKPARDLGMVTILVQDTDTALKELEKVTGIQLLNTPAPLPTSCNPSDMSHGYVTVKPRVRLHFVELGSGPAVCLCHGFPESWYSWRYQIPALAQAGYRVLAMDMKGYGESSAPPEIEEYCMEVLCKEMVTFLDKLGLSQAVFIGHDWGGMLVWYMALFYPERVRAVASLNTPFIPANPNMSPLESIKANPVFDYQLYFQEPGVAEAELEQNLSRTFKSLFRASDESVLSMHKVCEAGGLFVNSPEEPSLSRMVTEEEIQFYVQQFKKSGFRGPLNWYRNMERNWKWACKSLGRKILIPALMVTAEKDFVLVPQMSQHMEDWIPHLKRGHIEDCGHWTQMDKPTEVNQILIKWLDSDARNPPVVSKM
sEH inh = soluble epoxide hydrolase inhibitors, primary screen, biochemical, human sEH; inhibition, % at 2 µM; Bifunctional epoxide hydrolase 2 (Homo sapiens), P34913; 91,000 tested, 0.34% active; recombinant human sEH enzymatic activity assay; in the data active means inhibition above about 80%
CYP2C9 inh = blockers of cytochrome P450 2C9 activity – biochemical, luminescence, ADME assay, primary screen | CYP2C9 Supersomes, luciferin-H conversion | inhibition, % at 5 µM | 96,000 tested, 20% active;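 active means blocking of liver enzyme CYP2C9 beyond about 50% at 5 µM, limit read from the data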
CYP2C19 activ = human CYP2C19 activators, primary screen, biochemical, luminescence. activation factor at 5 µM. Cytochrome P450 2C19 (Homo sapiens), P33261. recombinant CYP2C19, luciferin-H EGE luminescence; active compounds read high; 0 = fully inhibited enzyme, 1 = untreated enzyme. 96,000 tested, under 10 active. AID 1025, 2008;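 active means activation factor of at least 2 at 5 µM in the primary screen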;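 further: 0 = wells with 2.5 mM tranylcypromine and 1 = vehicle-only wells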
CYP2C19 inhib = blockers of cytochrome P450 2C19 activity – biochemical, luminescence, ADME assay, primary screen | inhibition, % at 5 µM | AID 778, 2007 | CYP2C19 Supersomes, luciferin-H EGE luminescence, 30 min | P33261 | 96,000 tested, 21% active;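 active means CYP2C19 inhibition above a set limit at 5 µM in the primary screen, cut at about 50% in these data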;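 further: plate controls were negative control wells for no effect and 2.5 mM tranylcypromine positive control for full effect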
* hit, by the source's call; x = no result shown. Hits are enriched below; roughly 27% of the tested compounds scored in any of these assays.

SMILES	CYP2C9 activ	sEH activator	sEH inh	CYP2C9 inh	CYP2C19 activ	CYP2C19 inhib
COc1ccccc1NCCC(=O)OCC(=O)Nc1ccc(Cl)cn1	0.5	x	x	46.8	0.2	79.8*
Cn1c(=O)c2c(ncn2CC(=O)NCc2cccnc2)n(C)c1=O	0.9	1.3	-1.5	10.0	1	-3.7
Cc1ccnc(SCCn2c(N3CCCCC3)nc3c2c(=O)n(C)c(=O)n3C)n1	0.6	-8.4	6.5	37.4	0.8	21.0
CC(=O)N1CCc2cc(S(=O)(=O)NCCC3=CCCCC3)ccc21	x	0.2	-2.0	x	x	x
O=C(CSc1nn(-c2ccc(Cl)cc2)c(=S)s1)N1CCN(C(=O)c2ccco2)CC1	0.6	x	x	35.3	0.8	16.0
CCc1cc(C(=O)Cc2cnn(-c3ccccc3)c2)c(O)cc1O	0.8	x	x	21.6	0.4	55.2*
COCCSc1nnc(NC(=O)C(C)(C)C)s1	1	-2.4	5.7	4.0	0.8	19.1
CCSC1=C(C#N)C(c2ccc(C)s2)CC(=O)N1 (stereo not drawn)	0.5	x	x	51.8*	0.3	69.1*
O=C(C1CCC(=O)N1Cc1ccccc1Cl)N1CCN(c2ccc(F)cc2)CC1 (stereo not drawn)	1	16.9	-20.0	-1.3	0.9	6.8
c1cc2c(cc1-c1cnc3n1CCC3)OCCO2	1	-2.7	6.5	-2.0	1	-2.7
CC(C)CNCC(=O)N1c2ccccc2Sc2ccccc21	0.9	-10.6	10.8	5.4	1	-0.9
CC(OC(=O)CNC(=O)C12CC3CC(CC(C3)C1)C2)C(=O)Nc1ncc(Cl)cc1Cl (stereo not drawn)	0.6	-1.9	1.7	38.6	0.5	54.0*
CSc1nc(Cl)c(Cc2ccc(OC(C)C)cc2)c(N2CCOCC2)n1	0.4	14.7	-13.6	61.8*	0.6	45.0
CC(C)Sc1nc(N2CCOCC2)c2c3c(sc2n1)COC(C)(C)C3	0.4	-5.5	9.3	57.6*	0.6	36.3
COc1cccc(CNC(=O)C2CCN(S(=O)(=O)N3CC(C)CC(C)C3)CC2)c1 (stereo not drawn)	0.9	-48.0	49.1	10.5	0.8	15.3
Cc1ccc(OCC(O)Cn2c(NCCc3ccccc3)nc3c2c(=O)[nH]c(=O)n3C)cc1 (stereo not drawn)	0.6	0.2	2.3	42.1	0.5	51.3*
O=C(CCCN1C(=O)c2ccccc2C1=O)N1CCC(c2ccccc2)C1 (stereo not drawn)	0.3	-5.7	7.1	66.9*	0.2	79.2*
CCN(CCNC(=O)CCCn1nc(C)n2c(cc3sccc32)c1=O)c1ccccc1	1	-59.0	58.6	-0.3	0.6	44.9
CC(C)(C)NCc1ccccc1OCc1cccs1	1	3.4	-2.5	1.7	1.1	-8.1
COc1ccc(CCNS(=O)(=O)c2ccc3c(c2)OCCO3)cc1OC	0.5	3.3	-5.2	46.4	0.2	84.5*
CC(=O)Nc1cc(C(=O)N2CCCC2)ccc1S(=O)(=O)c1ccc(Cl)cc1	0.9	15.2	-18.3	6.1	1	-3.2
CC(=O)Nc1ccccc1Nc1cc(C#N)c(C#N)cc1[N+](=O)[O-]	1	12.1	-12.0	3.3	0.9	12.9
CCCCNC(=O)c1onc(CSc2cccc(Cl)c2)c1C(=O)O	0.2	-7.1	12.3	84.2*	0.7	28.1
COC(=O)c1c(NC(=S)Nc2ccccc2Cl)sc(C)c1C	0.7	-8.9	12.6	25.9	0.7	25.3
CCOC(=O)C1CCCN(C(=O)c2cn(CC)c3ccc(S(=O)(=O)N4CCCC4)cc3c2=O)C1 (stereo not drawn)	0.9	-22.8	23.0	11.0	1	4.6
SMILES	CYP2C9 activ	sEH activator	sEH inh	CYP2C9 inh	CYP2C19 activ	CYP2C19 inhib
CCOC(=O)C(C)Oc1ccc2c(C)cc(=O)oc2c1C(C)=O (stereo not drawn)	0.9	-4.5	3.6	6.6	0.4	58.2*
COc1cccc(N2C(=O)C3CCCN3C2c2ccc(Cl)cc2)c1 (stereo not drawn)	0.5	-6.8	4.3	50.1*	0.3	68.8*
CC(=C/c1ccccc1)/C=N/n1cnnc1	0.9	-1.8	3.5	14.5	0.1	94.0*
CCC(C(=O)NC(C)CCc1ccccc1)n1nc(C)n2c(cc3occc32)c1=O (stereo not drawn)	0.1	x	x	87.2*	0.3	70.7*
COc1cc2c(cc1OC)C1=NC(=O)CN1C(SCc1ccccc1)=N2	1.1	x	x	-9.5	1.1	-11.3
Cc1n[nH]c(C)c1S(=O)(=O)N1CCCC(C(=O)Nc2ccc3c(c2)OCCO3)C1 (stereo not drawn)	0.6	-41.6	41.3	44.5	0.7	31.1
O=C(Nc1cnn(Cc2ccccc2)c1)c1cc2nc(-c3ccco3)cc(C(F)(F)F)n2n1	1	x	x	1.1	0.9	12.3
CCN(CC)C(=O)C1CCCN(c2ccc([N+](=O)[O-])cc2/C=N/NC(=O)c2cccc(Br)c2)C1 (stereo not drawn)	0.2	-5.8	8.3	84.9*	0.5	52.4*
CSc1nc(Oc2ccc3ccccc3c2)c2ccccc2n1	0.6	4.6	-2.5	36.4	0.6	38.4
COc1cc(NC(=O)C2CCCN2C(=O)C2CCC(C)CC2)cc(OC)c1OC (stereo not drawn)	0.9	1.7	-1.9	12.1	0.5	49.3
COc1ccc(S(=O)(=O)Nc2ccc(O)c3ccccc23)cc1	0.3	0.4	-2.6	67.1*	0	97.4*
C=CCSc1nnc(-c2ccc(Cl)cc2Cl)o1	0.7	-3.4	4.8	32.0	0.2	84.2*
CCOc1ccc(C(Nc2ccc(C)cc2)P2(=O)OCCC(C)O2)cc1 (stereo not drawn)	0.4	-0.9	2.8	57.7*	0.5	54.2*
CCCCS/C(=C(/C#N)C(N)=O)c1cc2c([nH]1)CCCC2	0.6	-2.8	2.1	35.2	0.7	34.3
Cc1ccc(SCC(=O)Nc2cccc(C(=O)NC(C)(C)C)c2)cc1	0.4	0.6	2.2	57.8*	0.7	27.0
O=C(OCCCN=C1NS(=O)(=O)c2ccccc21)C1CC(=O)N(c2ccc(Cl)cc2)C1 (stereo not drawn)	x	8.2	-5.5	x	x	x
Cc1nc(-n2nnc3ccccc32)c2c3c(sc2n1)CCCC3	0.4	22.6	-23.1	59.4*	0.5	54.8*
CCc1nc(SCC(=O)Nc2cccc(C(F)(F)F)c2)c2c(=O)n(C)c(=O)n(C)c2n1	0.5	5.8	-4.0	51.6*	0.3	66.4*
N#Cc1c(N)nc2c(c1N)CC(=O)N2c1ccccc1-c1ccccc1	0.1	x	x	86.9*	0	95.9*
CCOCCOc1nc2c(c(=O)n(C)c(=O)n2C)n1Cc1ccc(C)cc1	x	-1.2	0.9	x	x	x
CCOc1ccc(C(=O)Nc2ccccc2N2CCOCC2)cc1	1	0.4	1.3	-1.3	0.8	17.7
CCOc1cc(C2C(C#N)=C(N)OC3CCCC(=O)C32)ccc1OCCN1CCOCC1 (stereo not drawn)	1.1	10.8	-10.6	-9.8	1.1	-7.1

Source: PubChem BioAssay (several laboratories)
